Among the test systems are SR leukemia; RPMI-8226 leukemia; OVCAR-8 ovarian; OVCAR-5 ovarian; OVCAR-4 ovarian; SK-OV-3 ovarian; IGROV1 ovarian; OVCAR-3 ovarian; HS 578T breast; NCI/ADR-RES ovarian.
Assay in all cases: NCI-60 one-dose screen, 48 h (100 = growth as untreated, 0 = no growth, -100 = all killed)
Holding throughout (settings): 10 µM unless noted

We go through 13 molecules from PubChem BioAssay (NCI).

Structures are written as SMILES. This is part of a sample that, as a whole, favours compounds with a hit. Of some 83,000 tested, about 20% had one in any assay.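 Testing used 96-well plates and a 48-hour single-concentration exposure. Example: -40 means 40% of the starting cells died.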 A number with no mark means an inactive call. Calls of active or inactive are those of the source. How the source made its calls: active means growth percent below 10; inactive means the rest.

For `COc1cc2cc(NCc3cccc(Cl)c3)nc(C)c2cc1OC`, the growth with SR leukemia was 29.6%; with RPMI-8226 leukemia, 8.04% (active); with OVCAR-8 ovarian, 45.3%; in the test with OVCAR-5 ovarian it was 43.7%; in the test on OVCAR-4 ovarian, 68%; in the test on SK-OV-3 ovarian it was 56.9%. Moreover, the growth in the test on IGROV1 ovarian was 24.6%; with OVCAR-3 ovarian it was 60.1%; with HS 578T breast, 76.3%; in the test on NCI/ADR-RES ovarian, 42.5%.

For `CCOC(=O)c1c(NC(=O)c2ccc(Cl)cc2)sc2c(CN(C)C)c(O)ccc12`, the growth was -8.09% (active) with SR leukemia; -13% (active) with RPMI-8226 leukemia; 47.7% in the test on OVCAR-8 ovarian; 95.2% with OVCAR-5 ovarian; 73.5% with OVCAR-4 ovarian; 81.6% in the test on SK-OV-3 ovarian. The growth in the test on IGROV1 ovarian is 66.1%; in the test on OVCAR-3 ovarian it was 105%; with HS 578T breast, 79.2%; in the test on NCI/ADR-RES ovarian, 73.3%.

For `Cn1ccnc1C(=O)/C=C/c1ccc(C(=O)Nc2ccccc2O)cc1`, the growth in the test with SR leukemia is -21.2% (active); with RPMI-8226 leukemia it was -11.9% (active); with OVCAR-8 ovarian, 18.6%; in the test with OVCAR-5 ovarian, 79.3%; in the test with OVCAR-4 ovarian it was 36.4%; in the test on SK-OV-3 ovarian it was 54.7%. In addition, the growth in the test with IGROV1 ovarian was 30.9%; with OVCAR-3 ovarian it was -17.9% (active); in the test on HS 578T breast, 78.9%; in the test with NCI/ADR-RES ovarian, 23.7%.

`Cn1cc(-c2ccc3nc(-c4ccc(CC(=O)ONc5cc(C(C)(C)C)on5)cc4)cnc3c2)cn1`: the growth was 15.5% with SR leukemia; 45.2% with RPMI-8226 leukemia; 33.7% with OVCAR-8 ovarian; 66.1% in the test with OVCAR-5 ovarian; 35.4% in the test with OVCAR-4 ovarian; -17.1% (active) in the test with SK-OV-3 ovarian. The growth in the test with IGROV1 ovarian was 10.3%; in the test with OVCAR-3 ovarian it was 48%; in the test with HS 578T breast, 31%; in the test on NCI/ADR-RES ovarian, 33.2%.

With `C#CCOc1ccc2ncnc(Nc3ccc(NC(=O)C=C)cc3)c2c1`, the growth is -23% (active) with SR leukemia; -29.4% (active) in the test on RPMI-8226 leukemia; 0.598% (active) in the test with OVCAR-8 ovarian; 12.2% with OVCAR-5 ovarian; 35% with OVCAR-4 ovarian; 90.6% in the test on SK-OV-3 ovarian. Further, the growth in the test with IGROV1 ovarian was -59% (active); in the test on OVCAR-3 ovarian it was -22.3% (active); in the test with HS 578T breast, 14.9%; with NCI/ADR-RES ovarian, 67%.

For the molecule `OB1OCc2cc(/C=C/c3cccc(C(F)(F)F)c3)ccc21`, the growth was -1.55% (active) in the test with SR leukemia; 15.7% with RPMI-8226 leukemia; 10.8% in the test on OVCAR-8 ovarian; 37.6% in the test on OVCAR-5 ovarian; -12.9% (active) with OVCAR-4 ovarian; 15.9% in the test on SK-OV-3 ovarian. In addition, the growth with IGROV1 ovarian was 16.8%; in the test on OVCAR-3 ovarian it was -27.3% (active); in the test on HS 578T breast it was 23.3%; in the test on NCI/ADR-RES ovarian it was 15.2%.

Take `Cc1ccc(Nc2cc(N)nc(N)n2)cc1Cl`: the growth is 108% with SR leukemia; 81.6% in the test on RPMI-8226 leukemia; 94.5% in the test on OVCAR-8 ovarian; 94.6% in the test on OVCAR-5 ovarian; 90.3% in the test with OVCAR-4 ovarian; 93.8% with SK-OV-3 ovarian. Moreover, the growth in the test on IGROV1 ovarian was 91%; with OVCAR-3 ovarian, 96.7%; in the test on HS 578T breast, 98.3%; in the test with NCI/ADR-RES ovarian it was 97%.

As for `CCN1CCN(C(=O)[C@]23CCC(C)(C)C[C@@H]2C2=CC[C@@H]4[C@@]5(C)CCC(=O)C(C)(C)[C@@H]5CC[C@@]4(C)[C@]2(C)CC3)CC1`, the growth in the test with SR leukemia is 12.2%; in the test on RPMI-8226 leukemia it was 9.86% (active); in the test with OVCAR-8 ovarian it was 63%; in the test on OVCAR-5 ovarian it was 72.2%; in the test on OVCAR-4 ovarian, 50.7%; in the test with SK-OV-3 ovarian it was 70.1%. The growth with IGROV1 ovarian was 65%; in the test on OVCAR-3 ovarian, 56.4%; with HS 578T breast, 40.7%; with NCI/ADR-RES ovarian, 39.7%.

With `C=C(C)[C@@H]1CC[C@]2(C(=O)N3CCOCC3)CC[C@]3(C)[C@H](CC[C@@H]4[C@@]5(C)C/C(=C/c6ccncc6)C(=O)C(C)(C)[C@@H]5CC[C@]43C)[C@@H]12`, the growth is 34.7% with SR leukemia; 4.12% (active) in the test with RPMI-8226 leukemia; 55.6% in the test on OVCAR-8 ovarian; 93.3% with OVCAR-5 ovarian; 49.4% in the test on OVCAR-4 ovarian; 73.9% in the test with SK-OV-3 ovarian. The growth in the test on IGROV1 ovarian is 71.1%; in the test with OVCAR-3 ovarian it was 52.4%; in the test with HS 578T breast it was 74.5%; in the test with NCI/ADR-RES ovarian, 72.3%.

As to `CCN(CC)S(=O)(=O)c1ccc(S(=O)(=O)N2CCC[C@@H](C(=O)N3CCN(c4nc(C(C)C)no4)CC3)C2)cc1`, the growth in the test on SR leukemia was 31.6%; with RPMI-8226 leukemia it was 54.8%; in the test with OVCAR-8 ovarian it was 61.3%; in the test on OVCAR-5 ovarian, 102%; with OVCAR-4 ovarian, 30.8%; in the test with SK-OV-3 ovarian, 87.3%. The growth was 86.2% in the test with IGROV1 ovarian, 75.6% with OVCAR-3 ovarian, 82.8% in the test on HS 578T breast and 58.9% with NCI/ADR-RES ovarian.

As to `CCCCCCCCCCCCCCCCCCOc1ccccc1CC(=O)OCC[N+](C)(C)C`, the growth is 11.1% with SR leukemia; 40.9% with RPMI-8226 leukemia; 5.15% (active) in the test on OVCAR-8 ovarian; 31.8% with OVCAR-5 ovarian; 20% in the test on OVCAR-4 ovarian; 56.2% with SK-OV-3 ovarian. Moreover, the growth is -61.4% (active) in the test with IGROV1 ovarian, 16.5% in the test on OVCAR-3 ovarian, 17.1% in the test on HS 578T breast and 91.3% in the test with NCI/ADR-RES ovarian.

As for `CN(C)Cc1ccc(O)c(C(=O)O)c1`, the growth is 97.8% in the test on SR leukemia; 104% in the test with RPMI-8226 leukemia; 108% in the test with OVCAR-8 ovarian; 108% in the test with OVCAR-5 ovarian; 118% in the test on OVCAR-4 ovarian; 106% in the test with SK-OV-3 ovarian. The growth with IGROV1 ovarian is 95.6%; in the test with OVCAR-3 ovarian, 111%; with HS 578T breast, 109%; with NCI/ADR-RES ovarian it was 105%.

With `Cn1cc(-c2csc(-c3c[nH]c4ccc(Br)cc34)n2)c2ccnc(Cl)c21`, the growth was 31.6% in the test with SR leukemia; 51.4% with RPMI-8226 leukemia; 63.8% with OVCAR-8 ovarian; 114% in the test on OVCAR-5 ovarian; 53.6% in the test on OVCAR-4 ovarian; 78.1% in the test on SK-OV-3 ovarian. The growth with IGROV1 ovarian is 65.9%; in the test on OVCAR-3 ovarian, 77.4%; with HS 578T breast, 68.7%; in the test with NCI/ADR-RES ovarian, 65.6%.
